Assay outcomes: PubChem, National Center for Advancing Translational Sciences (NCATS)
Most compounds without a hit are left out; they make up all but 9.3% or so of the library.
ELG1 genotoxic: inducers of genotoxicity in HEK293T ELG1-luciferase cells. 330,000 tested, 1.3% active. HEK293T ELG1-luciferase reporter, luminescence, 16 h. Potency, µM (doses to about 46 µM), inactives show at the highest dose activity change, positive = activation, hits mostly activators; also: % of control where 0% means no effect; nearly all actives have a fitted effect of over 60% in size
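Genotoxicity was scored as increased ELG1-luciferase reporter signal, measured by ONE-Glo luminescence (30 min, room temperature). Compound or vehicle exposure of the HEK293T reporter cells lasted 16 hr at 37°C.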
NPC1 prom act: activators of NPC1 promoter. Huh7 NPC1 promoter luciferase reporter, 24 h. Potency, µM (top dose mostly 9.22 µM), for the others: at the highest dose activation, actives largely listed as activators. 320,000 tested, 2.4% active; also: % of control where 0% means no effect; nearly all actives have a fitted effect of over 60% in size
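Huh7 reporter cells (NPC1 promoter driving luciferase) are dosed with compound for 24 h at 37 °C, 5% CO2; luciferase detection reagent is then added and luminescence measured after 10 min at ambient temperature.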
SMN2 splice up: SMN2 splice variant enhancement; Potency, µM (highest dose often 46.1 µM), for the others: top-dose activity change, positive = activation, usual class: activators; 210,000 tested, 2.8% active; HEK293 SMN2-luciferase splicing reporter, luminescence, 30-36 h; also: % of control where 0% means no effect; nearly all actives have a fitted effect of over 55% in size
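HEK293 cells carry an SMN2 […]–luciferase reporter in which exon 7 inclusion puts luciferase in frame. Cells were plated 10-12 h before compound addition, then incubated 30-36 h at 37C. ONE-Glo luminescence was read; sodium butyrate at 4.5 mM final served as control.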
Rab9 prom act: activates the Rab9 promoter; Huh7 Rab9 promoter-luciferase reporter, luminescence, 24 h; Potency, µM (doses to about 9.22 µM), for inactives: at the highest dose activation, negative = inhibition, most hits filed as activators; 320,000 tested, 2.8% active; AID 485297; also: % of control where 0% means no effect; nearly all actives have a fitted effect of over 60% in size
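Huh7 reporter line, Rab9 promoter upstream of luciferase. Compound exposure 24 h at 37 °C in reduced-serum medium with 10% FBS. Read-out: luminescence.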
FLuc modulator: firefly luciferase modulation, counter-screen for miR-21 project | P08659 | purified FLuc, Km substrates, luminescence inhibition | Potency, µM (highest dose often 57.5 µM), inactives show top-dose activity change, negative = inhibition, usual class: inhibitors | 360,000 tested, 6.9% active | AID 588342;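 also: plate controls were vehicle for no effect and reference inhibitor for full effect; nearly all actives have a fitted effect of over 55% in size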
Target sequence (P08659 whole entry, looked up): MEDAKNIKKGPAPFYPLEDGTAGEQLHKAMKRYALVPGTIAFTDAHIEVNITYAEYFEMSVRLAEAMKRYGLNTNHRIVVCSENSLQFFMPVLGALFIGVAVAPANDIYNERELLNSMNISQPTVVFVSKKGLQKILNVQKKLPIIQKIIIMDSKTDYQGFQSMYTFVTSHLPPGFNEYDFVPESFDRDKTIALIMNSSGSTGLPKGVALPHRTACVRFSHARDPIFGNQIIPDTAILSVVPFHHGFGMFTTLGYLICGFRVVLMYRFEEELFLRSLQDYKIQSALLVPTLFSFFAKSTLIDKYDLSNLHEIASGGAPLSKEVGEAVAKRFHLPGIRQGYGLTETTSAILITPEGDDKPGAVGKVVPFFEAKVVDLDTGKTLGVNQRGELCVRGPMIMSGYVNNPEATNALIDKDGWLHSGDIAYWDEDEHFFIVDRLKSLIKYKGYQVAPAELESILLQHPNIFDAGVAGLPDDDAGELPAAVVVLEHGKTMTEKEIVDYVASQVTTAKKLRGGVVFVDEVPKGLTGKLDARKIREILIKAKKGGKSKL
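Purified P. pyralis luciferase, 10 nM final, with Km-level 10 uM D-luciferin and 10 uM ATP in 50 mM Tris acetate pH 7.5, 10 mM Mg acetate, 0.01% Tween-20, 0.05% BSA; 6-point qHTS titration about 60 µM downward; luminescence read.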
ELG1 repair inh: ELG1-dependent DNA repair inhibition; HEK293T ELG1-luciferase reporter, luminescence, 16 h; DNA damage induced by 5-fluorouridine; Potency, µM (titrated, usually from 46.1 µM), for inactives: at the highest dose activity change, negative = inhibition, actives largely listed as inhibitors; 330,000 tested, 2.3% active; AID 504467; also: % is scaled to controls: 0 for no effect and ±100 for the full control effect; nearly all actives have a fitted effect of over 55% in size
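HEK293T cells expressing luciferase-tagged ELG1 (2,000/well) received 5-Fluorouridine plus compound or DMSO for 16 hr at 37 °C. Luciferase was read by ONE-Glo luminescence after 30 min at room temperature.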
ELG1 FLuc counter: luciferase inhibition in cell-free luciferin readout for ELG1 hits | cell-free firefly luciferase luminescence counter-screen, ViewLux | 350 tested, 3% active | Potency, µM (doses to about 46.1 µM), without a hit: top-dose activity change, negative = inhibition, actives largely listed as inhibitors | shares compounds with ELG1 repair inh | AID 624247; also: % is scaled to controls: 0 for no effect and ±100 for the full control effect
ELG1 Luc conf: human ELG1 repair inhibition, luciferase-tagged ELG1 confirmation; shares compounds with ELG1 repair inh; HEK293T ELG1-luciferase levels, luminescence; cells co-treated with 5-fluorouridine; Potency, µM (top dose mostly 46.1 µM), inactives show at the top dose activity change, negative = inhibition, hits mostly inhibitors; 670 tested, 68% active; AID 624248; also: % is scaled to controls: 0 for no effect and ±100 for the full control effect; nearly all actives have a fitted effect of over 55% in size
ELG1-Luc MMS: inhibits ELG1-dependent repair under MMS stimulation in HEK293T cells; Potency, µM (series often up to 46.1 µM), inactives show top-dose activity change, negative = inhibition, usual class: inhibitors; HEK293T luciferase-tagged ELG1 level, MMS stimulated; shares compounds with ELG1 repair inh; 670 tested, 53% active; also: % is scaled to controls: 0 for no effect and ±100 for the full control effect; nearly all actives have a fitted effect of over 60% in size
ELG1 5FU viab: confirmation of ELG1 repair inhibitors: viability with 5FU. shares compounds with ELG1 repair inh. cell viability with 5-FU, ELG1-dependent repair. Potency, µM (series often up to 46.1 µM), for the others: at the top dose activity change, negative = viability loss, hits mostly cytotoxic. 670 tested, under 10 active. AID 624250;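 also: ELG1-luc HEK293T cells cotreated with 5-fluorouridine at 10 µM final; viability measured 16 h after compound addition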
ELG1 MMS cell: confirmation of ELG1 repair inhibitors: viability with MMS. shares compounds with ELG1 repair inh. Cell viability with MMS, ELG1-dependent DNA repair. Potency, µM (top dose mostly 46.1 µM), without a hit: at the top dose activity change, negative = viability loss, usual class: cytotoxic. 670 tested, 33% active. AID 624251;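 also: ELG1-luc HEK293T cells co-treated with 10 µM MMS; viability read 16 h after compound addition; % is scaled to controls: 0 for no effect and ±100 for the full control effect; nearly all actives have a fitted effect of over 60% in size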
ELG1 unstim viab: counter-screen for ELG1 repair inhibitors: unstimulated cell viability; shares compounds with ELG1 repair inh; cell viability counter-screen, unstimulated, luminescence; Potency, µM (top dose mostly 45.9 µM), for the others: top-dose activity change, negative = loss of viability, actives largely listed as cytotoxic; 900 tested, 8% active;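 also: compound exposure lasted 16 hours before reading; % is scaled to controls: 0 for no effect and ±100 for the full control effect; nearly all actives have a fitted effect of over 55% in size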
FLuc biochem: counter-screen for ELG1 repair inhibitors: firefly luciferase inhibition; shares compounds with ELG1 repair inh; purified firefly luciferase, luminescence counter-screen; Potency, µM (series often up to 57.5 µM), for inactives: at the top dose activity, negative = inhibition, actives largely listed as inhibitors; 350 tested, 10% active; also: % is scaled to controls: 0 for no effect and ±100 for the full control effect
Numbers without * were called inactive; ? = inconclusive; · = no result given. Calls follow the shape of the dose curve; as a rule, active = well fitted curve in the direction sought with a large enough effect; inconclusive = small, poorly fitted or top-dose-only effect, or another doubt; inactive = no such curve, though single readings can be large; an effect the other way counts as inactive or inconclusive. Potency is read from the fitted curve at half-maximal effect.

SMILES	ELG1 genotoxic	NPC1 prom act	SMN2 splice up	Rab9 prom act	FLuc modulator	ELG1 repair inh	ELG1 FLuc counter	ELG1 Luc conf	ELG1-Luc MMS	ELG1 5FU viab	ELG1 MMS cell	ELG1 unstim viab	FLuc biochem
COc1ccc(C2(C(=O)Nc3ccc(OC)cc3OC)CCCC2)cc1	-11.8%	-7.4%	-10.1%	8.1%	1.0%	?	·	·	·	·	·	·	·
COc1ccc2c(Cl)c(C(=O)OCC(=O)c3ccc4c(c3)NC(=O)CO4)sc2c1Cl	-0.2%	-5.9%	·	-6.1%	0.8%	2.5%	·	·	·	·	·	·	·
ICC[n+]1csc2ccccc21	·	·	·	·	·	·	·	·	·	·	·	-1.2%	·
Cc1noc(/C=C/c2ccco2)c1S(=O)(=O)N1CCC(C(=O)N(C)Cc2ccccc2)CC1	-1.3%	-9.7%	-3.8%	-8.7%	7.6%	4.61µM*	·	3.15µM*	29.4%	?	-0.8%	-10.8%	·
COc1cccc(CNC(=O)c2cccc(Br)c2)c1	0.3%	9.2%	-4.1%	0.1%	-10.6%	-3.7%	·	·	·	·	·	·	·
COCCn1cnc2c1c(=O)n(Cc1cc(C(C)=O)ccc1OC)c(=O)n2Cc1ccccc1	11.1%	6.4%	·	1.6%	0.2%	?	·	·	·	·	·	·	·
O=C(CCN1C(=O)c2ccccc2C1=O)Nc1ccc(-c2nc3ccccc3o2)cc1	1.46µM*	2.24µM*	8.91µM*	1.41µM*	1.8%	?	152.0%	·	·	·	·	?	?
CC(C)(C)C(=O)Nc1cccc(-c2nnc(-c3cccc(NC(=O)C(C)(C)C)c3)o2)c1	-1.8%	2.6%	-2.2%	3.4%	-3.7%	4.61µM*	·	7.91µM*	?	15.4%	-1.2%	?	·
CC(C)(C)c1ccc(C(=O)NNc2ncccc2-n2cccc2)cc1	-4.4%	10.0%	·	9.5%	-8.1%	3.26µM*	·	5.6%	29.7%	-6.3%	-1.8%	-2.4%	·
CN(C(=O)c1sc2nc(N3CCOCC3)c3c(c2c1N)CCCC3)c1ccccc1	-7.1%	-5.5%	-18.3%	-2.0%	-7.1%	13µM*	-3.0%	15.8µM*	22.3µM*	?	2.4%	-16.6%	3.3%
O=C1CCc2cc(NS(=O)(=O)c3ccccc3)cc3c2N1CCC3	0.0%	-0.3%	·	-0.5%	2.8%	?	13.7%	·	·	·	·	6.3%	0.5%
